About 83,000 compounds went through this panel and 20% of them were active in at least one assay; those are over-represented in the sample as a whole.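 Note: values are percent growth. 100 is the growth of untreated cells, values between 100 and 0 indicate rising inhibition; between -100 and 0 indicates cell death.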 Unmarked numbers belong to inactive results. Calls of active or inactive are those of the source. Rule for the calls: active = growth percent below 10; inactive = the rest.
How the values were obtained:
Experiment in all cases: NCI-60 one-dose screen, 48 h (100 = growth as untreated, 0 = no growth, -100 = all killed)
Details in all cases: 10 µM unless noted
HCT-15 colon = system: HCT-15 colon
HT29 colon = system: HT29 colon
SNB-75 CNS = system: SNB-75 CNS
SNB-19 CNS = system: SNB-19 CNS
U251 CNS = system: U251 CNS
PC-3 prostate = system: PC-3 prostate
SK-MEL-5 melanoma = system: SK-MEL-5 melanoma
UACC-62 melanoma = system: UACC-62 melanoma
LOX IMVI melanoma = system: LOX IMVI melanoma
SK-MEL-28 melanoma = system: SK-MEL-28 melanoma
SK-MEL-2 melanoma = system: SK-MEL-2 melanoma
EKVX NSCLC = system: EKVX NSCLC
SN12C renal = system: SN12C renal
UO-31 renal = system: UO-31 renal
TK-10 renal = system: TK-10 renal
ACHN renal = system: ACHN renal
CCRF-CEM leukemia = system: CCRF-CEM leukemia
MOLT-4 leukemia = system: MOLT-4 leukemia
A498 renal = system: A498 renal
CAKI-1 renal = system: CAKI-1 renal

| SMILES | growth (HCT-15 colon) | growth (HT29 colon) | growth (SNB-75 CNS) | growth (SNB-19 CNS) | growth (U251 CNS) | growth (PC-3 prostate) | growth (SK-MEL-5 melanoma) | growth (UACC-62 melanoma) | growth (LOX IMVI melanoma) | growth (SK-MEL-28 melanoma) | growth (SK-MEL-2 melanoma) | growth (EKVX NSCLC) | growth (SN12C renal) | growth (UO-31 renal) | growth (TK-10 renal) | growth (ACHN renal) | growth (CCRF-CEM leukemia) | growth (MOLT-4 leukemia) | growth (A498 renal) | growth (CAKI-1 renal) |
| --- | --- | --- | --- | --- | --- | --- | --- | --- | --- | --- | --- | --- | --- | --- | --- | --- | --- | --- | --- | --- |
| O=C(Nc1ccc(F)cc1)Nc1ccc(NC(=O)c2cc(Cl)nc3ccccc23)cc1 | 98.7% | 65.3% | 67.2% | 49.7% | 62.8% | 59.4% | 70.1% | 72% | 55% | 77.7% | 90.3% | 89.2% | 73.6% | 83.1% | 83.5% | 102% | 41.9% | 64.2% |  |  |
| C/C=C(\C)C(=O)NC1=CC[C@@]2(C)C(=CCC3C2CC[C@@]2(C)C3CC[C@@H]2C(C)N(C)C)C1=O (some centres undefined) | -32.5% (active) | -19.7% (active) | 42.3% | 83% | 36.3% | 26.2% | -34.7% (active) | -16.1% (active) | -53.2% (active) | -66.5% (active) | 86.5% | 32% | 60.6% | 1.15% (active) | 58.1% | 65.6% | 15.3% | 47% | 71.2% |  |
| COc1ccc(/C=C/c2nc(Nc3ccc(S(=O)(=O)Nc4cc(C)on4)cc3)c3ccccc3n2)cc1 | 48.8% | 69.3% | 74.7% | 83.2% | 74.5% | 74.7% | 43.5% | 17.5% | 31.5% | 91.7% | 75.8% | 71.6% | 82.3% | 50.3% | 71.5% |  | 49% | 70.6% | 1.73% (active) | 49.4% |
| O=C(Nc1ccc(-c2ccc3c(c2)NC(=O)/C3=C\c2ccc[nH]2)cc1)NC1CC1 | 88.3% | 88% | 89.8% | 92.6% | 75% | 99.4% | 94% | 97.7% | 89.3% | 111% | 112% | 47.5% | 101% | 88.2% | 108% | 101% | 86.1% | 94.2% |  | 99.9% |
| C[C@@H](Nc1ncnc2ccc(-c3cnc(N)nc3)cc12)c1ccc(F)cc1 | 88.6% | 84.9% | 69.5% | 76.1% | 80.9% | 69.1% | 73.2% | 69.2% | 78.4% | 92.5% | 101% | 36.7% | 33.9% | 35.1% | 21.4% | 41.5% | 95.3% |  | -13.5% (active) |  |
| N#CC1=C(/N=C/c2ccccc2)Oc2c(ccc3ccccc23)C1c1ccc([N+](=O)[O-])cc1 (centres undefined) | 91.4% | 102% | 60.4% | 94.9% | 97.4% | 78.7% | 86.9% | 87.2% | 90.4% | 118% | 90.8% | 70.7% | 93.5% | 59.5% |  | 87.9% | 94.5% | 94.4% |  | 70.1% |
| Cc1ccc(C(=O)/C(=C\c2ccc([N+](=O)[O-])cc2)S(=O)Cc2ccc(F)cc2)cc1 (centres undefined) | 7.72% (active) | -49.1% (active) | 57.1% | 41.2% | -7.84% (active) | -0.882% (active) | 64.6% | -34.5% (active) | -39% (active) | 17.3% | 62.3% | 58.5% | -52.1% (active) | -46.1% (active) | 17.6% |  | 3.64% (active) | 1.47% (active) | 68.7% |  |
| Cc1nn(-c2ccccc2)c(Oc2c(Cl)cccc2Cl)c1/C=N/N=c1\sc2ccccc2n1C | 25.3% | 33.7% | 86.4% | 49.7% | 28.5% | 44.1% | 20.2% | 36.2% | 26% | 64.1% | 80% | 77.9% | 59.1% | 57.5% |  | 43.7% | 40.7% | 18.6% |  | 36.4% |
| COc1cc2c(=O)n(CCN)c3c4cc5c(cc4ccc3c2cc1OC)OCO5 | -75.5% (active) | -89.8% (active) | 43.7% | -67.1% (active) | -74.4% (active) | -60.1% (active) | -78.8% (active) | -12.5% (active) | -76.7% (active) | -71.2% (active) | 47.2% | 52.7% | -69.3% (active) | -84.8% (active) | 42.7% |  | -19% (active) | -26% (active) |  | 18.6% |
| CCCCCN1C=C/C(=C\C(=O)n2ccc3ccccc32)c2ccccc21 | 98.4% | 80.6% | 90.9% | 106% | 91.1% | 85.3% | 97.3% | 67% | 92% | 104% | 96.9% | 69.3% | 89.9% | 49.4% |  | 93.5% | 94.6% | 90% |  | 70.6% |
| CN1C(N2CCN(S(=O)(=O)c3ccccc3)CC2)=NS(=O)(=O)c2ccccc21 | 113% | 104% | 53.4% | 104% | 99.7% | 98.9% | 104% | 94.4% | 96% | 103% | 56.7% | 111% | 90.7% | 72.4% |  | 106% | 118% | 178% | 155% | 104% |
| CCCCC[n+]1ccc(SCC(=O)N(C)c2ccc(Oc3ccccc3)cc2)c2ccccc21 | 100% | 101% | 115% | 89.1% | 95.8% | 103% | 95.2% | 75.4% | 102% | 108% | 106% | 114% | 95.5% | 86.9% |  | 107% | 85% | 82% |  | 93.5% |
| O=S(=O)(NCCCNc1nccc(-c2c(-c3cccc(F)c3)nc3sccn23)n1)c1cccc2ccccc12 | 18% | 1.97% (active) | 86.5% | 69% | 59.1% | 41.2% | 31.8% | 24.3% | 20.9% | 77.5% | 47.8% | 56.1% | 46.9% | 20% |  | 34.7% | 38.5% | 29.3% |  | 29.1% |
| O=C(Cn1c[n+](CC(=O)c2ccc([N+](=O)[O-])cc2)c2ccccc21)Nc1cccc2cccnc12 | 101% | 40.4% | 29.8% | 37.5% | 63.7% | 38.9% | 95.8% | 69.1% | 86.3% | 78.7% | 41.4% | 73.6% | 30% | 66% |  | 93.8% | 89.4% | 92.8% | 94.7% | 84.1% |
| CC1(C)NCCC[C@]2(C)[C@H]3CC(=O)[C@H]4[C@@H]5C[C@](C)(CO)CC[C@]5(C)CC[C@@]4(C)[C@]3(C)CC[C@@H]12 | 98.9% | 69.8% | 78.1% | 99.4% | 91.4% | 83.5% | 98.3% | 98% | 97.1% | 105% | 99.5% | 96.9% | 101% | 95.5% |  | 102% | 93.1% | 67% | 100% | 81.6% |
| COc1cc(NC(=O)CSc2nc3ccc(C)cc3c(=O)n2Cc2ccccc2)cc(OC)c1OC | 84.4% | 70.6% | -5.79% (active) | 89.8% | 57.6% | 74.1% | 39.3% | 53.2% | 61.7% | 75.1% | 57.2% | 84.9% | 83.5% | 71.4% |  | 38% | 94.1% |  | 14.1% | 82.4% |
| COc1cc2nc(-c3ccc(C(F)(F)F)cc3)cc(OCCCN3CCCC3)c2cc1OC | 13.1% | 20.9% | -19% (active) | 67.5% | 50.6% | 41.7% | -18.2% (active) | -25% (active) | -53.1% (active) | 71.9% | 49.3% | 65% | 44.5% | 31.5% | 100% |  | 38.5% | 46.2% |  | -7.36% (active) |
| O=C(Cn1c[n+](CC(=O)c2ccc(-c3ccccc3)cc2)c2ccccc21)Nc1cccc2cccnc12 | 95.9% | 7.47% (active) | -6.7% (active) | 7.73% (active) | 20.6% | 12.9% | -35.1% (active) | -32.3% (active) | -45.5% (active) | 21.2% | 19.4% | 47.6% | 14.9% | 67.9% | 88.5% |  | 10.5% | 11.4% |  | 44.8% |
| O=C1c2ccccc2CCC12OC2c1cn(-c2ccccc2)nc1-c1ccc(Cl)cc1 (centres undefined) | 41.4% | 102% | 90.9% | 91.9% | 64.8% | 83.6% | 83.1% | 63.8% | 81.6% | 100% | 112% | 96.7% | 101% | 88.6% | 113% |  | 86.3% |  | 91.9% |  |
| CCOC(=O)c1cc(C(=O)c2cc(OC)cc(OC)c2)n2ccc3ccccc3c12 | 100% | 101% | -7.31% (active) | 55.2% | 81.8% | 99.4% | 100% | 91.1% | 88.9% | 107% | 102% | 94.8% | 81.2% | 95.3% |  | 84.2% | 102% | 104% |  | 84.5% |
| COc1ccc(C(C)=O)c(OC)c1 | 106% | 92% | 91.7% | 100% | 101% | 91.1% | 107% | 96.1% | 103% | 109% | 94.6% | 114% | 106% | 97.4% | 99.5% |  | 103% | 102% |  | 99.7% |
| CC(=O)Nc1cccc(-c2ccc3c(c2)NC(=O)/C3=C\c2ccc[nH]2)c1 | 27.2% | 25.6% | 53.3% | 69.1% | 45.6% | 63.8% | 61.1% | 48.5% | 35.9% | 68.3% | 54.7% | 35% | 56.6% | 25.9% | 43.2% |  | 27% | 29.4% |  |  |
| CCCCCCCCCCCCCCCC[N+]1(C)CCN(SN2CC[N+](C)(CCCCCCCCCCCCCCCC)CC2)CC1 | 54.2% | 19.7% | 50.3% | 29.3% | 23.2% | 33% | 95.4% | 72.8% | 34.1% | 98.4% | 95.9% | 82.3% | 72.5% | 76.9% | 53.3% |  | 48.1% | 57.1% |  | 43.4% |
| Cc1ccc(S(=O)(=O)Nn2c3c(cc(-c4nc5ccccc5s4)c2=O)CCCCCC3)cc1 | 97% | 112% | 91.9% | 99.2% | 99.9% | 99.7% | 96.2% | 84.4% | 95.9% | 110% | 99.2% | 92.5% | 95.9% | 78.9% |  | 97.5% | 105% | 100% |  | 86.6% |
| Cc1ncc(C(=O)Nc2ccc(CN3CCN(C)CC3)c(C(F)(F)F)c2)cc1C#Cc1cnc(N)cc1C#N | -65.2% (active) | -86.2% (active) | 37% | 74.4% | -98.6% (active) | -55.6% (active) | -100% (active) | -83.7% (active) | -99.9% (active) | -94.6% (active) | -63.8% (active) | 57.5% | -5.62% (active) | -96.8% (active) |  | -100% (active) | 13.6% |  | -35.5% (active) | -88.2% (active) |
